Assays:
Experiment in all cases: PBM binding z-score (relative to random genomic background probes); higher = stronger binding; sequences stand for … in GC…GCGATTGACAGCGTAGAATGAAGG
[1] = test system: RARb homodimer (NR concentration 270 nM)
Outline: (§1)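 Random background probes are the reference for binding z-scores. These scores derive from regression-normalized fluorescence on custom Agilent 4×180K protein-binding microarrays incubated 1 h with ligand-free nuclear receptor dimers. Binding was detected with antibodies against each partner (one per run).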

[2] = test system: RARg:RXRa (NR concentration 270 nM, RXRa partner concentration 90 nM)
Outline: as §1

[3] = test system: RARg homodimer (NR concentration 270 nM)
Outline: as §1

[4] = test system: RXRa DBDmut IVT, anti-RXR (DBD mutation: RXRa K156A/R161A, NR concentration 90 nM)
Outline: as §1

[5] = test system: RXRa homodimer (NR concentration 180 nM)
Outline: as §1

[6] = test system: THRa:RXRa (NR concentration 90 nM, RXRa partner concentration 90 nM)
Outline: as §1

[7] = test system: THRa homodimer (NR concentration 90 nM)
Outline: as §1

[8] = test system: VDR homodimer (NR concentration 270 nM)
Outline: as §1

Sequence	PBM binding z-score [1]	PBM binding z-score [2]	PBM binding z-score [3]	PBM binding z-score [4]	PBM binding z-score [5]	PBM binding z-score [6]	PBM binding z-score [7]	PBM binding z-score [8]
TCATATTGGTAATACAGGTGAAAGTCGGCATCTA	0.667	0.388	0.332	1.69	0.917	0.669	0.437	0.279
GTACCAAGTTGAATAGGTCGTTGATGAGTAGGCG	0.758	0.982	0.525	0.103	0.719	0.151	-0.492	0.477
AGTCAAAGTTCACTACGTAACGTAAGATTCAGCT	3.36	4.55	5.09	4	3.76	1.4	-0.394	3.71
CAGCCTAGGGCAGGGCCAGTATAGGAGGAACGTT	0.0483	-0.0952	0.654	-1.36	-0.507	-0.901	-0.998	-0.621
AGAATGAGGTGAAGATCAGGGAAACAGAATACAT	0.949	1.15	1.09	-0.551	1.05	2.77	1.32	0.103
TGAATGAGGTTGAAGATCAGGGAACGTGGCGTCG	-0.485	0.258	0.179	-0.182	0.787	0.467	-0.42	-0.192
CGAACTAGGTCAGAACAGGATAGTGAAGGATGAT	1.64	2.44	3.17	0.707	1.34	2.39	0.235	0.187

— the supplement of paper PMC6555819
